The results in this text go back to the supplement of paper PMC7156485.

What all share (conditions): concentration: 10 µM; 24 h
Test [1] deals with HCC1569. Kind of test: cell number relative to DMSO (% of DMSO); higher = more cells (less growth inhibition / toxicity). The essentials: (§1)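 HCC1569 and TDF cells were seeded at 800 per well in 384-well plates in RPMI with 10% FBS and treated with compounds at 10 µM for 24 h at 37 °C, in triplicate. After fixation in 3.7% formaldehyde, cells were stained with a rabbit anti-H1.0 antibody, an AlexaFluor 647 secondary and DAPI, and six fields per well were imaged at ×10. H1.0 nuclear intensity or cell number is given as percent of the plate control, using the median of replicates, with HCC1569 values smoothed for positional effects.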

Test [2] has as its system TDF. The test is described as above. The essentials: as §1
Test [3] concerns TDF. Kind of test: H1.0 immunofluorescence intensity relative to DMSO (% of DMSO); higher = stronger H1.0 induction, active = 120 or more. The essentials: as §1
Test [4] concerns HCC1569. Kind of test: H1.0 immunofluorescence intensity relative to DMSO (% of DMSO); higher = stronger H1.0 induction, active = 140 or more. The gist of the method:
as §1
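Throughout, for H1.0 immunofluorescence intensity relative to DMSO: TDF is a line of transformed human dermal fibroblasts of mesenchymal origin.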
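Throughout, for cell number relative to DMSO: TDF denotes transformed human dermal fibroblasts of mesenchymal origin.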

For the molecule `CNC(=O)OCC[N+](C)(C)C.[Cl-]` [Methylcarbamylcholine chloride], the cell number in test [1] is 101; in test [2] it was 92.5. The values for the H1.0 immunofluorescence intensity in test [3] and in test [4] were 99.2 (inactive) and 95.8 (inactive), respectively.
For `C[N+]1([O-])C2CCC1CC(OC(=O)C(CO)c1ccccc1)C2.Cl` (stereo not given), in that order: 97.9, 107, 92.4 (inactive) and 85 (inactive).
The matching figures for `Br.CC1NCCc2cc(O)c(O)cc21` (stereo not given): 100, 93.9, 105 (inactive) and 94.9 (inactive).
For `CC1CCC2N(C1)CC1C3CC4C(CC(=O)C5CC(O)CCC54C)C3CCC1C2(C)O` (stereo not given) [Imperialine], in that order: 102, 88.5, 97.1 (inactive) and 92.1 (inactive).
With `Cl.O=C(O)Cc1cnc[nH]1` [Imidazole-4-acetic acid hydrochloride], the cell number in test [1] turned out to be 105; in test [2] it was 107. The H1.0 immunofluorescence intensity is 93 (inactive) in test [3] and 93.3 (inactive) in test [4].
For `CC1CCCC(O)CCCCCc2cc(O)cc(O)c2C(=O)O1` (stereo not given), in that order: 102, 93.5, 91.8 (inactive) and 99.2 (inactive).
As to `COC1=CC(=O)OC(C=Cc2ccccc2)C1` (racemic), the cell number in test [1] is 104; in test [2] it was 92. Besides, the H1.0 immunofluorescence intensity was 95.5 (inactive) in test [3] and 83 (inactive) in test [4].
The matching figures for `O=P1(N(CCCl)CCCl)NCCCO1` (stereo not given) [Cyclophosphamide]: 107, 95.5, 101 (inactive) and 101 (inactive).
Take `C/C(Nc1ccccc1)=C1\C(=O)NC(Cc2ccccc2)C1=O` (stereo not given) [(3E)-3-(1-anilinoethylidene)-5-benzyl-2,4-pyrrolidinedione]: the values for the cell number in test [1] and in test [2] were 60.4 and 7.27, respectively. The H1.0 immunofluorescence intensity in test [3] is 193 (active); in test [4] it was 148 (active).
For `C=CC1CN2CCC1CC2C(O)c1ccnc2ccccc12` (single isomer, unassigned; (+)) [(+)-Cinchonine], in that order: 101, 106, 98.9 (inactive) and 91.1 (inactive).
